Experimental findings from PubChem BioAssay (EPA / NIEHS) are described below.

The structures appear in SMILES notation. Activity calls are given as the source filed them. How the source made its calls: active means hit-call score of the fitted dose curve at least 0.9, where 1 is the maximum; inactive means score below 0.9.

A short description of this assay: ATG_NF_kB_CIS: Attagene CIS-FACTORIAL HepG2 Assay for human Nuclear Factor Kappa B (NF-kB) (AID 2282991). The following applies: HepG2 Attagene cis-factorial NF-kB reporter mRNA; actives raise or lower the signal. The protocol: ATG_CIS is a cell-based, multiplexed-readout assay that uses HepG2, a human liver cell line, with measurements taken at 24 hours after chemical dosing in a 24-well plate.ATG_NF_kB_CIS is one of 52 assay component(s) measured or calculated from the ATG_CIS assay. It is designed to make measurements of mRNA induction, a form of inducible reporter, as detected with fluorescence intensity signals by Reverse transcription polymerase chain reaction (RT-PCR) and Capillary electrophoresis technology.Data from the assay component ATG_NF_kB_CIS was analyzed into 1 assay endpoint. This assay endpoint, ATG_NF_kB_CIS, was analyzed with bidirectional fitting relative to DMSO as the negative control and baseline of activity. Using a type of inducible reporter, measures of mRNA for gain or loss-of-signal activity can be used to understand the reporter gene at the transcription factor-level as they relate to the gene NFKB1. Furthermore, this assay endpoint can be referred to as a primary readout, because this assay has produced multiple assay endpoints where this one serves a reporter gene function. To generalize the intended target to other relatable targets, this assay endpoint is annotated to the dna binding intended target family, where the subfamily is NF-kappa B.
Human liver HepG2 cells are transiently transfected with multiple reporter transcription units (MRTUs) in 6-well plates using FuGene 6 reagent (Roche; 3 ml FuGene/1 mg DNA). The MRTU constructs are regulated by a cis-regulating element (promoter). […] A major difference between the CIS and TRANS system is that in CIS activities of endogenous TFs are measured, whereas the TRANS assay evaluates changes in activities of exogenous, chimeric NR-Gal4 proteins. […] At the end of 24 hour incubation, total RNA was isolated using TriZol reagent (Invitrogen). The isolated RNA is then reverse-transcribed using oligo(dT) primer and Mo-MLV reverse transcriptase (Invitrogen) with DNAse I (Ambion) treatment for 30 min. The one-tenth of the produced cDNA was amplified by PCR using Taq DNA polymerase (Invitrogen) and two reporter sequence-specific primers. The PCR products were fluorescently labeled by primer extension with 6-arboxyfluorescein (6-FAM) 5'-labeled reporter sequence-specific primer (2 min at 95 C, 20 s at 68 C and 10 min at 72 C) and these products were digested with 5U of HpaI (New England Biolabs) for 2h at 37 C. The fragments were purified using Qiaquick PCR columns (Qiagen), analyzed on an ABI 3130xL genetic analyzer (Applied Biosystems) with peak positions identified by using a set of X-rhodamine (ROX)-labeled MapMarker1000 molecular weight standards (BioVentures). The raw capillary electrophoresis data was processed using Attagraph software (Attagene).
Consider `O=C(CCCCCCCCc1cccnc1)N1CCC(C=C(c2ccccc2)c2ccccc2)CC1`, for which the call was inactive.
Regarding `O=C(O)c1cc(N=Nc2ccc(S(=O)(=O)Nc3ccccn3)cc2)ccc1O`, the compound was classed as inactive.
Consider `C=CCCCCCCCCC(=O)O`, for which the call was inactive.
As for `CCCN(C1CCN(C(=O)C2CCNCC2)CC1)[C@@H]1CCc2ccc(OC)cc2C1`, the AC50 is 186 µM (active).
Regarding `O=C1CCCCCN1`, the compound was classed as inactive.
Take `CCNc1ccccc1`: the compound was classed as inactive.
`Nc1cccc(N)c1`: the outcome was inactive.
Take `COc1ccc(/C=C/S(=O)(=O)NC(=O)c2ccc(C)cc2Cl)cc1`: the outcome was inactive.
As to `Nc1nc2ncc(CNc3ccc(C(=O)N[C@@H](CCC(=O)O)C(=O)O)cc3)nc2c(=O)[nH]1`, the call was inactive.
Take `Cc1ccc(O)cc1`: the outcome was inactive.
Regarding `Fc1ccccc1[C@@H](F)COC1CCC(Nc2ncnc3[nH]ncc23)CC1` (stereo not given in full), the compound was classed as inactive.
On the same count and under the same terms, for `COCCOCCOCCOC` the value was “inactive”; for `CCOC(=O)CC(CC(=O)OCC)(OC(C)=O)C(=O)OCC`, “inactive”.
In the case of `Cc1c(-c2cccnc2)c2ccccc2n1CCCCC(=O)O`, the AC50 is 100 µM (active).
Consider `NC(=O)NO`, for which the compound was classed as inactive.
Regarding `CCCCCCCCCCCCCCCO`, the result was inactive.
For `Clc1nc(Cl)c(Cl)c(Cl)c1Cl`, the result was inactive.
The same measure, in the same setting: in the case of `CCOCCOCCOCCO` it was “inactive”; in that of `O=P(OC(CCl)CCl)(OC(CCl)CCl)OC(CCl)CCl`, “inactive”.
For the compound `On1ccccc1=S`, the AC50 is 10.2 µM (active).
As to `O=C(O)CCN(C1(C(=O)NO)CCCC1)S(=O)(=O)c1ccc(Oc2ccc(F)cc2)cc1`, the compound was called inactive.
Regarding `CCOc1cccc(-n2cc(C(=O)N3CCN(c4cc(C(=O)O)c5ccccc5c4)CC3)nc2-c2ccc(C)cc2)c1`, the call was inactive.
For the compound `O=c1[nH]c2ccc(S(=O)CCN3CCC(Cc4ccc(F)cc4)CC3)cc2o1` (stereo not given), the AC50 was 76.2 µM (active).
On to `CCOCCO`, for which the call was inactive.
`COc1cccc(-c2ccc(/C=C\CN3CCCCCC3)cc2Cl)c1`: the compound was called inactive.
`CC(O)CN(CCN(CC(C)O)CC(C)O)CC(C)O` (stereo not given): the outcome was inactive.
As to `CC(C)(O)c1coc(S(=O)(=O)NC(=O)Nc2c3c(cc4c2CCC4)CCC3)c1`, the result was inactive.
Still for that read-out and setting: for `CC[C@H]1OC(=O)[C@H](C)[C@@H](O[C@H]2C[C@@](C)(OC)[C@@H](O)[C@H](C)O2)[C@H](C)[C@@H](O[C@@H]2O[C@H](C)C[C@H](N(C)C)[C@H]2O)[C@](C)(O)C[C@@H](C)C(=O)[C@H](C)[C@@H](O)[C@]1(C)O` the value was “inactive”.
`COCCOc1cc2cc(C(=O)NC3CCN(C(C)C)CC3)n(CC(=O)Nc3ccc(Cl)cn3)c2cn1`: the AC50 was 180 µM (active).
For `CCN(C(=O)c1cc(C)cc(OC[C@H](C)Nc2ccncc2)c1)C(C)C`, the outcome was inactive.
For `COC(=O)c1ccccc1O`, the compound was classed as inactive.
Still for that read-out and setting: for `CC[C@H](C)C(=O)O[C@H]1C[C@@H](C)C=C2C=C[C@H](C)[C@H](CC[C@@H]3C[C@@H](O)CC(=O)O3)[C@H]21` the value was “inactive”; for `CNCc1ccc(NC(=O)c2c[nH]c3c2C(=O)CCC3)cc1`, “inactive”; for `C=CC(=C)CCC=C(C)C`, “inactive”.
`COC(=O)c1c(Cl)c(Cl)c(C(=O)OC)c(Cl)c1Cl`: the call was inactive.
Take `COc1ccc(-n2nc(C(F)F)cc2-c2ccc(S(C)=O)cc2)cc1` (stereo not given): the compound was classed as inactive.
On to `CCc1cc(SCc2sc(-c3ccc(C(F)(F)F)cc3)nc2CN2CCN(c3ccc(OC)cc3)CC2)ccc1OCC(=O)O`, for which the concentration at half-maximal activity (AC50) was 20.2 µM (active).
For the compound `CC(C)CC(C)(O)C#CC(C)(O)CC(C)C` (stereo not given), the outcome was inactive.
Regarding `O=C1CCC(N2C(=O)c3ccccc3C2=O)C(=O)N1` (stereo not given), the result was inactive.
For the compound `CCCCCCCCCCCCc1ccccc1`, the outcome was inactive.
